PubChem BioAssay AID463165 (Johns Hopkins Ion Channel Center, 2010)
Among all 310,000 compounds or so, about 1,400 (0.45%) were called active.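 Rule for the calls: active = B-score, a plate-corrected calcium signal, over three deviations above library mean, with baseline fluorescence within five deviations of library mean; inactive = the rest.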 The entries come from a sample that favours actives as a whole.

Target: Regulator of G-protein signaling 4 (Homo sapiens) (UniProt P49798)
Assay: RGS4 inhibitors, primary screen, cell-based, HEK293 M3R inducible RGS4, calcium flux (AID 463165);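 note: RGS4 expression induced by doxycycline in cells with stable M3 receptor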;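 for B-score: B-score is computed from the integrated fluorescence ratio over baseline after carbachol; higher B-score means a larger calcium signal and so more RGS4 inhibition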
Details: Fluo-4 calcium flux, at 10 µM, triggered by carbachol at its EC20; stronger effect = higher value

Regulator of G-protein signaling 4 (Homo sapiens), sequence (P49798 whole entry, looked up): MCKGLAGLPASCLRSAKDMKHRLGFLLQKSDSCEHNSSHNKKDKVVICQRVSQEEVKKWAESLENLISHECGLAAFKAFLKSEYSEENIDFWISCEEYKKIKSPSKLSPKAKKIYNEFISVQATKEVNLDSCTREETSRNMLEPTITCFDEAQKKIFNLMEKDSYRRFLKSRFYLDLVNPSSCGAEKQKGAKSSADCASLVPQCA

Row | SMILES | B-score
1 | CCCN(CCc1ccccc1)C1CCc2c(O)cccc2C1 (configuration not stated) | inactive
2 | O=C(OCc1ccc([N+](=O)[O-])cc1)C1CC(=O)N(Cc2ccccc2Cl)C1 (configuration not stated) | inactive
3 | Cc1cc(C)c2nc(-c3ccco3)cc(C(=O)O)c2c1 | inactive
4 | CCOc1ccc(OCC)c(NC(=O)CCS(=O)(=O)c2ccc(C)cc2)c1 | inactive
5 | c1ccc(C[C@H]2CNCCN2CCC23CC4CC(CC(C4)C2)C3)cc1 | 6.17 (active)
6 | O=C(CN1C(=O)NC2(CCCCCC2)C1=O)NCc1cccs1 | inactive
7 | Cc1ccc(NC(=O)N2CCC(c3nc4c(nnn4Cc4c(F)cccc4Cl)c(=O)[nH]3)CC2)cc1 | inactive
8 | Nc1ccc(-c2nnc(-c3ccccc3)o2)cc1 | inactive
9 | FC(F)(F)c1ccc(-n2cn[nH]c2=S)cc1 | inactive
10 | Cc1ccc(-n2c(SCC(=O)N3CCC(C(=O)O)CC3)nc3ccccc3c2=O)cc1C | inactive
11 | O=C(Nc1ccccc1)C1CCN(C(=O)c2ccc(Br)cc2)CC1 | inactive
12 | Cn1c(SCC(=O)N2CCCC2)nnc1-c1cccs1 | inactive
13 | O=c1[nH]c(N2CCOCC2)nc2ccccc12 | inactive
14 | COC(=O)C1CCN(C(=O)c2cc(=O)[nH]c3ccccc23)CC1 | 5.3 (active)
15 | Cc1cccc(CN2CCN(Cc3cnn(-c4ccccc4F)c3)CC2CCO)n1 (configuration not stated) | inactive
16 | O=C(CN1CCCCCC1)Nc1ccc(Cl)cc1F | inactive
17 | COC(=O)c1ccc(Nc2ncnc3sccc23)cc1 | inactive
18 | O=C(O)C1C2CC2CN1C(=O)c1ccc(Cl)cc1Cl (configuration not stated) | inactive
19 | Cc1c(NC(=O)c2coc(=O)c(Br)c2)c(=O)n(-c2ccccc2)n1C | 8.99 (active)
20 | N#C/C(=C\C1=C(N2CCOCC2)C(=C\c2ccccc2)/CC1)C(=O)Nc1ccccc1F | inactive
21 | C#CCOc1ccc(/C=C2/C(=O)ON=C2C)cc1OCC | 6.2 (active)

Row | SMILES | B-score
22 | COc1cc(Br)cc(/C=N/c2ncn[nH]2)c1O | 5.03 (active)
23 | CCCCN1C(=S)NC[C@@H]1C(C)CC (some centres not stated) | inactive
24 | C[C@H](NC(=O)c1nc[nH]c1C(=O)NCC(=O)OC(C)(C)C)c1ccccc1 | 5.48 (active)
25 | N#Cc1ccc(/C=C2\CCn3c2nc2cc(C(=O)O)ccc2c3=O)cc1 | inactive
26 | Cc1c(NC(=O)c2cccnc2)c(=O)n(-c2ccccc2)n1C | inactive
27 | CC(C)(C)Oc1ccccc1Nc1nc(NCCO)nc(N2CCCC2)n1 | inactive
28 | O=C1CCNCCN1[C@H](CO)Cc1ccccc1 | inactive
29 | CC(C)Cc1nc(Nc2ccc(S(=O)(=O)N3CCCC3)cc2)c2nnn(Cc3ccccc3)c2n1 | 4.81 (active)
30 | Cc1ccc(S(=O)(=O)N(CC(=O)NN=C2CCN(C)CC2)c2ccc(F)cc2)cc1 | inactive
31 | Cc1cc(N2CCOCC2)nc(-c2ccc(Br)cc2)n1 | inactive
32 | CCOC(=O)C1=NN(c2ccc(Cl)cc2)/C(=C/C2=NCCc3cc(OC)c(OC)cc32)S1 | 4.81 (active)
33 | CCOC(=O)c1ccccc1NC(=O)COC(=O)CCC(=O)N1CCOCC1 | inactive
34 | O=S(=O)(Nc1ccc2[nH]ncc2c1)c1ccccc1Cl | inactive
35 | CCS(=O)(=O)c1cc([N+](=O)[O-])c(Sc2ccccc2N)s1 | inactive
36 | CC(=O)c1nn(-c2cccc(C(F)(F)F)c2)c(=O)[nH]c1=O | inactive
37 | Cc1noc(C)c1S(=O)(=O)Nc1cc(C(F)(F)F)ccc1N1CCOCC1 | inactive
38 | CCC(C)c1ccc(O)c(/C=N/O)c1 (configuration not stated) | inactive
39 | CC(OC(=O)CCc1nc(=O)c2ccccc2n1C)C(=O)NCc1ccc2c(c1)OCO2 (configuration not stated) | inactive
40 | Cc1nn(Cc2ccccc2)c2c1C(c1ccccc1)C(C#N)=C(N)O2 (configuration not stated) | inactive
41 | CCOC(=O)C1CCN(C(c2cc3cc(C)cc(C)c3[nH]c2=O)c2nnnn2C2CCCCC2)CC1 (configuration not stated) | 6.12 (active)
42 | Cc1ccc(NC(=O)OCc2cncs2)cc1 | inactive
